From PubChem BioAssay (NCATS)
Results filed as inconclusive are left out. Activity calls are given as the source filed them. The call rests on the fitted dose curve; in most records, active means well fitted inhibition curve with a large enough effect; inconclusive means small, poorly fitted or top-dose-only effect; inactive means no such curve, though single readings can be large or run the other way.

Experiment: qHTS for Inhibitors of the Aldehyde Dehydrogenase Family (ALDH1A2, ALDH1A3, ALDH2, ALDH3A1) (AID 2061307); further: nearly all actives have a fitted effect of over 50% in size; on Potency: test system not described further here
Details: ALDH inhibition qHTS; series mostly up to 50.3 µM
Potency means the concentration at half of the fitted maximal effect.

Potency, active:
O=C(c1ccc(F)cc1)c1no[n+]([O-])c1C(=O)c1ccc(F)cc1 12.7 µM, Cn1ccc(=Nc2ccc(NC(=O)c3ccc(N=c4ccn(C)c5ccc([N+](=O)[O-])cc45)cc3)cc2)cc1 8.96 µM, COc1ccc(-n2ncc3c2CCCC3NC(=O)c2cccc(C(F)(F)F)c2)cc1 (stereo not given) 11.3 µM, Cc1cc(Cl)ccc1-n1c(CCC(=O)O)ccc1-c1cccs1 12.7 µM, OCC1CCN(c2ccc3cc(Br)ccc3n2)CC1 8.91 µM, CCOc1ccc(CNc2ccc3ccccc3c2)cc1 2.83 µM, O=C(c1ccc(Cl)cc1)c1no[n+]([O-])c1C(=O)c1ccc(Cl)cc1 7.98 µM, Clc1ccc(-c2noc3ncnc(N4CCCCC4)c23)cc1 11.3 µM, Cc1ccc(-c2cc(-c3c(Cc4ccc(S(N)(=O)=O)c(F)c4)c(CC4CC4)nn3-c3nc(C(=O)O)cs3)ccc2F)s1 17.9 µM, O=C(Nc1ccc(N2CCCCC2)nc1)c1cccs1 5.04 µM, O=C(N/N=C/c1ccc(Sc2ccccn2)o1)c1cccc(F)c1 15.9 µM, Cc1ccccc1C(=O)c1no[n+]([O-])c1C(=O)c1ccccc1C 10 µM

Potency, inactive:
O=C(Nc1cccc(Oc2ncccn2)c1)c1cccc(C(F)(F)F)c1, O=C(c1ccco1)N1CCN(Cc2nc3ccccc3c(=O)n2-c2ccccc2C(F)(F)F)CC1, COc1ccccc1C(=O)Nc1nc2nc(C)cc(=O)n2[nH]1, O=C(CSc1nnc(-c2ccncc2)o1)Nc1ccc2c(c1)OCCO2, COc1ccccc1-c1noc(CNc2cccc(C#N)c2)n1, COc1ccc(-n2ncc3c2CCCC3NC(=O)c2ccc(F)c(F)c2)cc1 (stereo not given), O=C(Nc1ncc(Cc2ccc(C(F)(F)F)cc2)s1)C1CCC(c2ccccc2)CC1 (stereo not given), Cc1csc(-c2cccc(C(=O)Nc3ccc(F)c(F)c3F)c2)n1, O=C(O)c1csc(-n2[nH]c(-c3cc(F)ccc3F)cc2=O)n1, CCOc1ccc(-c2nc3scc(-c4ccc(OC)cc4)c3c(=O)[nH]2)cc1OC, COc1ccc2nc(-c3cnn(Cc4ccccc4)c3)sc2c1, Cc1n[nH]c(C)c1-n1c2c(cc(-c3nc(-c4ccc(Cl)cc4)cs3)c1=O)C(=O)CC(C)(C)C2, CN(C)C(C(=O)N1CCN(c2ccc(C#N)cc2)CC1)c1ccccc1F (stereo not given), CCOC(=O)c1c(C)n(-c2ccc(OC)cc2)c2ccc(O)cc12, O=S(=O)(Nc1ccccc1F)c1cccc(NC(=S)NCCN2CCOCC2)c1, COc1ccc(-n2ncc3c2CCCC3NC(=O)c2cc(NC(C)=O)ccn2)cc1 (stereo not given), COCCCNC(=O)c1cc2cc(S(=O)(=O)N(C)C)ccc2n1C, O=C(Nc1ncc(Cc2ccccc2F)s1)c1ccn(-c2ccccc2)n1, Cc1cccn2c(=O)c(C(=O)NCc3cccc(F)c3)cnc12, C#CCOC(=O)NCCCC[C@H](N)C(=O)O, CN1CCC(CNCc2nccc3c(=O)[nH]c(COc4ccc(Cc5ccccc5)cc4)nc23)C1 (stereo not given), COc1ccc(Cl)cc1Nc1cc(C)nc2nc(-c3ccccc3C)nn12, CS(=O)(=O)c1cccc(-c2csc3ncnc(Sc4nncs4)c23)c1, O=C(Nc1ccn[nH]1)c1ccn(-c2cccc(F)c2)n1, COc1ccc(-n2c(C)c(C(=O)O)c3cc(O)ccc32)cc1, COc1ccc(Cl)cc1NC(=O)c1nn(-c2ccc(C)cc2)c(=O)n(C)c1=O, Cc1cc(=O)n2[nH]c(NC(=O)c3cccnc3)nc2n1, Cn1c(C(=O)O)cnc1-n1cc(Cc2ccc(S(N)(=O)=O)cc2)c(-c2ccccc2)n1
